From PubChem BioAssay (NCI)
“And” between values parts separate entries of the source, which are not always exact repeats. Identical values can stand only once. The panel holds about 79,000 compounds, 15% with a hit somewhere; the sample as a whole holds those more often. Values without a mark were called inactive. The source made the active and inactive calls. Cut-off read from the data, not from the text of the source: active = growth inhibition above about 70%; inactive = the rest.

Experiments:
[1] = NCI Yeast Anticancer Drug Screen. Data for the rad50 strain (AID 155);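 note: 0% = growth of vehicle-only cultures of the same strain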; details: S. cerevisiae rad50 strain growth inhibition; at 50.0 µM; active compounds read high
How it was run: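 Genetically altered yeast (DNA repair pathway); compound treatment; growth inhibition vs vehicle ctrl.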

[2] = NCI Yeast Anticancer Drug Screen. Data for the mec2-1 strain (AID 157); details: S. cerevisiae mec2-1 strain, at 50.0 µM, active compounds read high
How it was run: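 Strain: mec2-1 (DNA repair/cell cycle alteration). Compound exposure, then growth measured; inhibition expressed relative to vehicle.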

[3] = NCI Yeast Anticancer Drug Screen. Data for the sgs1 mgt1 strain (AID 161);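 note: 0% = growth of cultures given vehicle only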; details: S. cerevisiae sgs1 mgt1 strain, at 50.0 µM, active compounds read high
How it was run: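 Mutant yeast exposed to compound; growth scored against vehicle-only wells.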

[4] = NCI Yeast Anticancer Drug Screen. Data for the cln2 rad14 strain (AID 165);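 note: 0% = growth equal to vehicle treated cultures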; details: S. cerevisiae cln2 rad14 strain, at 50.0 µM, active compounds read high
How it was run: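 Compounds are applied to the cln2 rad14 yeast strain, and growth is then compared with that of vehicle-treated cultures to give inhibition.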

[5] = NCI Yeast Anticancer Drug Screen. Data for the bub3 strain (AID 167); details: S. cerevisiae bub3 mutant strain, at 50.0 µM, active compounds read high
How it was run: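 Yeast carrying a defined mutation is treated with each compound, and growth is compared with that of vehicle-exposed cells to give inhibition.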

[6] = NCI Yeast Anticancer Drug Screen. Data for the mlh1 rad18 strain (AID 175); details: S. cerevisiae mlh1 rad18 strain growth inhibition; at 50.0 µM; active compounds read high
How it was run: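 Read-out is yeast growth inhibition, calculated against vehicle-only controls. The compound was applied to a strain engineered with DNA damage repair alterations.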

Structure (SMILES) | growth inhibition [1] | growth inhibition [2] | growth inhibition [3] | growth inhibition [4] | growth inhibition [5] | growth inhibition [6]
O.O=S(=O)(O)O.[Co+3].[NH2-].[NH2-].[NH2-].[NH2-].[OH-] | 31.2% | 10.7% | 8.6% | 29.2% | 12.4% | 21.5%
CC(=O)OCC12CCC(C)=CC1OC1C(N(C)C)C(O)C2(C)C12CO2 (stereo unspecified) | 33.1% | 49.6% | 16.5% | 39.1% | 18.4% | -16.9%
O=c1c2cc(Br)cc(Br)c2[nH]c(=S)n1-c1ccccc1 | -2.45% | 31.4% | 21.5% | 21.4% | 27.6% | 19.8%
COc1cccc(C)c1C1CC2CCCN2O1 (stereo unspecified) | 16.6% | 5.5% | 5.95% | 9.4% | 14.7% | 5.3%
O=C(O)CC(S)C(=O)O (stereo unspecified) | -19.1% | 10.4% | -3.7% | -38.3% | -9.85% | 14.6%
CNC(=O)Oc1cccc(NC(=O)OC(C)(C)C)c1 | 3.5% | 14.8% | 27.1% | 1.45% | 29.1% | 15.1%
[Cl][Pt+2][Cl].[NH-]c1ccc(Cl)cc1[NH-] | 9.7% | -11.9% | -3.05% | 8.15% | -11.1% | 7.5%
c1c[nH]c(Cc2ncc(Cc3cnc[nH]3)[nH]2)n1 | 4.4% | -20.6% | -9.55% | 21.8% | -13% | -9.6%
Nc1[nH]c(=S)[nH]c(=O)c1Cn1ccnc1 | -20.4% | 0.8% | -23.4% | -17.1% | -11.2% | -33.8%
CC1(C(=O)O)C2[Se]c3[se]ccc3C2C1(C)C(=O)O (stereo unspecified) | -3.45% | -12.7% | -3.5% | -12.2% | 1.8% | -4.55%
O=C1C2CCN(CC2)C1Cc1ccccc1 (stereo unspecified) | -10.2% and -4.55% | 1.95% and 2.95% | -8.7% and 4.4% | -4.3% and -0.15% | -18.3% and -2.8% | -15.4% and 2.95%
COc1cc(N=Nc2cccc(C(=O)O)c2)ccc1N(CCCl)CCCl | -12.4% | -16.4% | -30.9% | 17.7% | -3.3% | -23.3%
CC(=O)CC(C)=O.CC(=O)CC(C)=O.CC(=O)CC(C)=O.[Mn] | 11.2% and 10.1% | -1.45% and -5% | 8% and 1.6% | 10.8% and -53% | -3.1% and 3.2% | 8.05% and 18.4%
c1cc2c3c(cccc3c1)CC2 | -22.4% | 35.4% | -0.65% | -16.3% | 44.4% | -14.6%
O=P(O)(O)SP(=O)(O)O.[Co] | 22.2% | 6.9% | 11.2% | -8.9% | -12.8% | 14.2%
CC(=O)CC(C)=O.CC(=O)CC(C)=O.CC(=O)CC(C)=O.[Co] | -27.8% and 13.9% | -50.8% and -4.9% | -4.85% and 26.6% | -20.4% and -16.4% | -45% and 23.6% | -10.2% and 21.3%
C(=C/[PH+](c1ccccc1)c1ccccc1)/[PH+](c1ccccc1)c1ccccc1.[C-]#[O+].[C-]#[O+].[C-]#[O+].[C-]#[O+].[C-]#[O+].[Mo+2].[Mo+4].[c-]1[c-][c-][cH-][c-]1.[c-]1[c-][c-][cH-][c-]1 | 91.6% (active) | 93.5% (active) | 93.5% (active) | 92.2% (active) | 92.9% (active) | 91.2% (active)
CCS(=O)(=O)CCN1C(=O)CN=C(c2ccccc2F)c2cc(Cl)ccc21 | 27.6% | 6% | 20.8% | 12.4% | -0.7% | 16.4%
CC(Cc1ccccc1)NC(=O)/C=C/C(=O)O (stereo unspecified) | 5.9% | 4.25% | 9.6% | -6.95% | 36.8% | 11.9%
O=C(C1CO1)C(Cl)(Cl)Cl (stereo unspecified) | -3.95% | -6.85% | 3.8% | -8.2% | -15.2% | -2.35%
O=[N+]([O-])C(CO)CCC(CO)[N+](=O)[O-] (stereo unspecified) | -6.6% | -14% | -3.9% | -18.8% | -15.7% | -15.5%
